Compound activity: PubChem, several laboratories
A selection: hits, their analogues and other compounds. The true share with any hit is near 6.9%.
CSC inhib – cancer stem cell inhibition | cancer stem cell-like cells viability, luminescence | inhibition, % at 7.5 µM | 300,000 tested, 1.1% active; in the data active = inhibition above about 75%; tested in HMLE shEcad cells
NR3A LBD binder – modulators (binders) of human NR3A ligand-binding domain. NR3A LBD differential scanning fluorimetry, Tm shift; 0% = protein alone, 100% = glycine-bound protein. Tm shift relative to glycine control, % at 25 µM. 340,000 tested, 2.5% active. AID 1259313;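 active = melting temperature shift of at least 10% of the positive control shift, at one fixed dose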
SKKanGAS inh – SKKanGAS growth inhibition; inhibition, % at 7.5 µM; AID 1662; S. pyogenes SKKanGAS, kanamycin growth, BacTiter-Glo, 6 h; 300,000 tested, 1.3% active;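 active = mean replicate score, as percent of positive control median, at least 50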;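 also: strain carries kanamycin resistance gene driven by streptokinase promoter and grows in 40 µg/ml kanamycin; loss of luminescence reflects streptokinase promoter inhibition or plain growth inhibition; 0% = median of DMSO wells and 100% = positive control at its reference dose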
Beta cell apopt – blocks beta cell apoptosis; INS-1E cytokine-induced death, ATP luminescence, 48 h; percent of positive-control rescue, neutral wells zero; protection from apoptosis, % (no concentration beside the values); 300,000 tested, 0.8% active; AID 435005;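 active = Every replicate reaches about 75%, or at least half do and their mean reaches it too, limit read from the data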;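 also: 0% = cytokine-treated negative control wells and 100% = positive control rescue; higher means more ATP so stronger rescue from cytokine killing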
Mdm2 MdmX PPI – inhibitors of human Mdm2/MdmX interaction | O15151+Q00987 | SaOS-2 split-luciferase Mdm2/MdmX complementation, luminescence | inhibition, % at 8 µM | 330,000 tested, 3% active;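 active = inhibition of at least 50% at 8 µM in the primary screen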
MPTP inh – permeability transition pore inhibition. isolated mouse mitochondria, Ca2+ swelling absorbance, 30 min. inhibition, % at 10 µM. 360,000 tested, 1.4% active. AID 602449;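 active = inhibition of 50% or more, scaled per plate between neutral and stimulator controls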;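 also: 0% = DMSO wells given calcium and 100% = 1 mM EGTA wells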
Mdm2-MdmX conf – human Mdm2/MdmX binding inhibition, confirmed; shares compounds with Mdm2 MdmX PPI; luminescent assay; inhibition, % at 8 µM; 10,000 tested, 55% active; in the data active = inhibition above about 40%
Full FLuc ctr – full-length luciferase inhibition in Mdm2/MdmX counter-screen; SaOS-2 full-length luciferase counterscreen, luminescence; shares compounds with Mdm2 MdmX PPI; 6,200 tested, 77% active; AID 504607; inhibition, % at 8 µM;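 active = mean inhibition at 8 µM reaching about 37%, which flags the compound as non-specific, limit read from the data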;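 also: p53-null SaOS-2 cells with luciferase driven by a doxycycline-inducible promoter; compound on cells about two nights before reading with doxycycline added after day one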
* hit, by the source's call; / = no result shown.

SMILES	CSC inhib	NR3A LBD binder	SKKanGAS inh	Beta cell apopt	Mdm2 MdmX PPI	MPTP inh	Mdm2-MdmX conf	Full FLuc ctr
C/C(=N\NC(=O)c1nnn(-c2nonc2N)c1-c1cccs1)c1ccc(C)cc1	-2	-2	1	2	71*	-2	2	/
COc1ccc(Cl)cc1NC(=O)CN1CCc2ccccc2C1	-7	0	15	-19	12	2	/	/
Oc1ccc2ccccc2c1C=NCc1cn2ccsc2n1	-9	0	-2	-8	51*	-1	4	/
CCn1nc(C)c(CNC(=O)C2CCC(=O)N(CCc3ccc(OC)cc3)C2)c1C (centres undefined)	7	2	-4	1	-4	-1	/	/
NC(=S)N1OC[C@@H]2COc3ccc4ccccc4c3[C@@H]21	21	0	6	-6	69*	0	53*	46*
Cc1ccc(C(=S)NCS(=O)(=O)c2ccc(C)cc2)cc1	-15	1	17	-12	17	-1	/	/
O=C(c1ccc(F)cc1)C(CN1CCOCC1)c1ccccc1 (centres undefined)	/	1	-5	/	64*	-1	43*	38*
Cc1cccn2c(=O)c3cc(C(=O)N4c5ccccc5CC4C)n(C)c3nc12 (centres undefined)	56	-8	5	-2	22	1	/	/
COc1ccccc1C=NNC(=O)NN=Cc1ccccc1OC	/	-1	/	/	/	-2	/	/
O=C(c1cccc(F)c1)N1CCC(c2nc3ccccc3s2)CC1	-3	0	21	-5	-28	-2	/	/
CCN(CC(=O)Nc1c(F)cccc1F)C(=O)c1cc(-c2cccs2)nn1-c1ccccc1	/	1	8	-2	60*	0	40	86*
O=C(Nc1cccc(C(F)(F)F)c1)N(Cc1ccc(Cl)cc1)CC(O)C(F)(F)F (centres undefined)	55	8	8	6	67*	9	4	/
CCOc1ccc(NC(=O)CN(C)C(=O)Cc2c[nH]c3ccccc23)cc1OCC	-25	-1	-3	-1	12	-1	/	/
O=C(NCCCCc1ccccc1)c1ccccc1	-16	0	1	2	-23	-2	/	/
C=CCOC(=O)Nc1nc(CCNC(=O)OC(C)(C)C)c(C(=O)OC)s1	/	/	/	/	/	11	/	/
Cc1cc2occ(CC(=O)N(C)CC(=O)Nc3c(C)cccc3C)c2cc1C	-9	-1	-3	-3	2	0	/	/
O=C(/C=C/c1ccc2c(c1)OCO2)Nc1nc(-c2ccc(F)cc2)cs1	42	/	3	1	30	/	/	/
COc1ccc(-c2cc(-c3cccs3)c(C#N)c(SCC(=O)NCc3ccccc3)n2)cc1	5	-3	1	19	61*	0	12	/
Cn1cc(Br)c(C(=O)Nc2sc3c(c2C#N)CCC3)n1	-5	0	-6	-4	-23	6	/	/
COC(=O)c1ccc(C(=O)NC2CCCc3c2cnn3-c2ccc(C)c(C)c2)cc1 (centres undefined)	-23	6	11	12	60*	1	72*	59*
COc1cc(-c2noc(C)c2-c2ccc3[nH]ccc3c2)cc(OC)c1OC	7	-8	4	17	82*	2	77*	54*
O=[N+]([O-])c1cc(S(=O)(=O)NCCN2CCOCC2)ccc1Sc1nnnn1-c1ccccc1	55	0	11	-15	66*	1	50*	20
O=S(=O)(Nc1cc(Cl)ccc1-n1cncn1)c1ccccc1Cl	/	-3	/	5	-8	3	/	/
Cc1nn2c(N3CCN(C)CC3)cc(C(C)(C)C)nc2c1-c1ccccc1	25	-1	33	0	58*	-6	41*	76*
Cc1ccc(Nc2nnc(SCC(=O)Nc3ncc(S(=O)(=O)c4ccc([N+](=O)[O-])cc4)s3)s2)cc1	/	16*	30	1	62*	3	16	/
SMILES	CSC inhib	NR3A LBD binder	SKKanGAS inh	Beta cell apopt	Mdm2 MdmX PPI	MPTP inh	Mdm2-MdmX conf	Full FLuc ctr
COc1cc(/C=C2/SC(=Nc3ccc(O)cc3)NC2=O)cc(OC)c1O	/	11*	14	/	62*	0	61*	62*
O=C(c1ccc(Cl)cc1)C(CN1CCCC1)c1ccccc1 (centres undefined)	35	3	-8	61	71*	1	34	/
COC(=O)c1c(NC(=O)/C=C/C(=O)O)sc(C)c1-c1ccc(C)c(C)c1	46	1	16	4	53*	2	22	/
CCOC(=O)c1c(C)oc2cc(Cl)c(O)c(CN(C)C)c12	-3	1	2	0	11	4	/	/
Cc1c(N=NC2=C(O)CC(C)(C)CC2=O)cc2c(c1[N+](=O)[O-])C(C)(C)CC2(C)C	11	2	24	1	70*	-1	21	/
CCN(CC)c1ccc(C=Nc2ccccc2)c(O)c1	/	-2	2	-8	4	4	/	/
COc1c(Cl)cc(Cl)cc1/C=C/C(=O)c1ccc(NC(=O)c2cccs2)cc1	103*	30*	26	23	99*	18	95*	59*
COc1cc2ncnc(NCc3ccc(F)cc3)c2cc1OC	42	-2	-4	7	22	0	/	/
O=C(CCCN1C(=O)/C(=C\c2cccs2)SC1=S)NNC(=O)c1ccncc1	-8	0	-21	6	-7	2	/	/
CCC1CCCCN1S(=O)(=O)c1ccc(NC(=O)C2CCN(C(=O)c3ccco3)CC2)cc1 (centres undefined)	/	0	3	7	10	-1	/	/
CO/N=C\CC(=O)Nc1ccc(Oc2ccccc2)cc1	1	-3	3	-9	52*	-2	63*	73*
C=C[C@H](CC(C)C)N(Cc1ccccc1)S(=O)(=O)N(Cc1ccccc1)[C@@H](C=C)CC(C)C	16	3	/	84*	83*	1	21	/
COc1ccc(NC(=O)CN(C)CC(=O)Nc2ccccc2SC)cc1	-6	-1	-5	-6	8	1	/	/
N#Cc1ccc(OCC(=O)NCC2COc3ccccc3O2)cc1 (centres undefined)	-9	2	/	-2	-18	1	/	/
CN1/C(=C/C=N/NC(=O)c2ccc([N+](=O)[O-])cc2)C(C)(C)c2ccccc21	/	-3	8	3	19	3	/	/
Cc1cc(S(=O)(=O)N2CCCOC2CNC(=O)C(=O)NCCCN2CCOCC2)ccc1F (centres undefined)	-1	0	5	-14	18	0	/	/
O=C(c1cc(COc2ccc3c(c2)CCCC3)on1)N1CCCC1	-5	/	5	/	-50	-2	/	/
